Tests used:
Test in all cases: DAPPL (digital affinity profiling via proximity ligation, sequencing); 10 mM Tris-HCl pH 7.5, 50 mM NaCl, 1 mM DTT, 4% glycerol, room temperature, 30 min; GST-TFs on glutathione beads, 16-mer random dsDNA library, 0.1% formaldehyde crosslink after washing; high values mean tight binding
Settings in all cases: protein: recombinant; tags: N-terminal GST; dsDNA, one strand shown
[1] = biological target: T1, ERF (Homo sapiens, UniProt P50548 1-548)
T1 sequence: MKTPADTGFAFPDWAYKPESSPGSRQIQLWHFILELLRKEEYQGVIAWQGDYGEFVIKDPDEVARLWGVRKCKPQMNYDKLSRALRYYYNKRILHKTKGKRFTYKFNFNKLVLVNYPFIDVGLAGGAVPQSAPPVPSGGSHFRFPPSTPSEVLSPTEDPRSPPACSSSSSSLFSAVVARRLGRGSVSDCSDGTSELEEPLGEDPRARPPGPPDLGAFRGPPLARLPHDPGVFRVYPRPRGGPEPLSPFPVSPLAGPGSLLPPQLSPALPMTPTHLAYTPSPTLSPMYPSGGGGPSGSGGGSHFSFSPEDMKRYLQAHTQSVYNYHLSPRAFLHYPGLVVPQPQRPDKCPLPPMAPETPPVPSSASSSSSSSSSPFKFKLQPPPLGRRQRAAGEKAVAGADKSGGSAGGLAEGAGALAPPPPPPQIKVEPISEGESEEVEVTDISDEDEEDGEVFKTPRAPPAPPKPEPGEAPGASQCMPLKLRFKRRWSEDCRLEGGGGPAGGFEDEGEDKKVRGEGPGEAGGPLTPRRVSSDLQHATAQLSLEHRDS
In short: (§1)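 After expression in yeast as GST fusions, human transcription factors were bound to glutathione beads, DNA-barcoded and mixed with a tag-only sample. The pools were incubated with 200 nmole of a 16-mer random double-stranded DNA library in Tris/NaCl/DTT/glycerol buffer (30 min, room temperature), washed and crosslinked with 0.1% formaldehyde. Proximity ligation with BsaI/T4 ligase ran for 1 h at 37 °C, before PCR amplification and sequencing on an Illumina NextSeq500. Binding signal is a hexamer's read frequency for a factor divided by its frequency for the tag-only sample.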

[2] = biological target: T2, ETV3L (Homo sapiens, UniProt Q6ZN32 1-361)
T2 sequence: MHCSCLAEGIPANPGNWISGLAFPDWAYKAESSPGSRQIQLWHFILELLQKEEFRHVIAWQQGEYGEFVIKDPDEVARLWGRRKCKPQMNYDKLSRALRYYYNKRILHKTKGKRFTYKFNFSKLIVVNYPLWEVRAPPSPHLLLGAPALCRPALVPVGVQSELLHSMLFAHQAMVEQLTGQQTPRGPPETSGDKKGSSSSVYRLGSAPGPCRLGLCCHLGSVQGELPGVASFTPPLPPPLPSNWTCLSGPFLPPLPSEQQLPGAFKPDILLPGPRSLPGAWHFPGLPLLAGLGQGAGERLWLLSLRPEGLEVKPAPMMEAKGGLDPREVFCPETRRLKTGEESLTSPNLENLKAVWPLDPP
In short: as §1

[3] = biological target: T3, ETS2 (Homo sapiens, UniProt P15036 1-469)
T3 sequence: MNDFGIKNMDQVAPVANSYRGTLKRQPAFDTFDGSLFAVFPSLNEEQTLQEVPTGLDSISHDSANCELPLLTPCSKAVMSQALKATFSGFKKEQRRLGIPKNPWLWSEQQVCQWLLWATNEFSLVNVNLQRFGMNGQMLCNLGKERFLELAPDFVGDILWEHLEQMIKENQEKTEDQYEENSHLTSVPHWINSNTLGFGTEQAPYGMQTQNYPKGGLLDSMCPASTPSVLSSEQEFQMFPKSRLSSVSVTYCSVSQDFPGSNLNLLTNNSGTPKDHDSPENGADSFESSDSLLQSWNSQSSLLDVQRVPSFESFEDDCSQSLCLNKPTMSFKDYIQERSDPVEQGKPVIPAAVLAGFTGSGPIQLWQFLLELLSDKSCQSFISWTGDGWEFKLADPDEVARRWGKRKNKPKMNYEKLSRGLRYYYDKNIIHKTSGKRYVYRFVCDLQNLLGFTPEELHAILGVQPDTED
In short: as §1

[4] = biological target: T4, SPDEF (Homo sapiens, UniProt O95238 1-335)
T4 sequence: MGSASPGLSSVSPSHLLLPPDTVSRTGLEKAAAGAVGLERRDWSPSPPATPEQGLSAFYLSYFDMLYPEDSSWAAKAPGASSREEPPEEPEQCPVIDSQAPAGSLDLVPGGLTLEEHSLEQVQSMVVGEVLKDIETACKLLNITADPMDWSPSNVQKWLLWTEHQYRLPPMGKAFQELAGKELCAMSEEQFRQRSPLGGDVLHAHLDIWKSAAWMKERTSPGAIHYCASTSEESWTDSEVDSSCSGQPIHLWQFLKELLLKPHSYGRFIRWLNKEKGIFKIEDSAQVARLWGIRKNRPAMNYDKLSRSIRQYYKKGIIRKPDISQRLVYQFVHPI
In short: as §1

[5] = biological target: T5, ETV7 (Homo sapiens, UniProt Q9Y603 1-341)
T5 sequence: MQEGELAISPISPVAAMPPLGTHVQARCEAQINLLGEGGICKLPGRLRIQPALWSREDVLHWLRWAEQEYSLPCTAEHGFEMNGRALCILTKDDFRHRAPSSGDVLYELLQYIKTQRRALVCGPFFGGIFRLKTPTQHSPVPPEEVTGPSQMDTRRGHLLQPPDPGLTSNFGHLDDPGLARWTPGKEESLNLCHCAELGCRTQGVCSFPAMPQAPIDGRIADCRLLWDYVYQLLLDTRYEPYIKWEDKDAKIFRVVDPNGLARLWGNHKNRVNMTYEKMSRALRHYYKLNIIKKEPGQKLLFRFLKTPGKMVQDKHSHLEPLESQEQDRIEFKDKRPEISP
In short: as §1

[6] = biological target: T6, ELF5 (Homo sapiens, UniProt Q9UKW6-2 1-255)
T6 sequence: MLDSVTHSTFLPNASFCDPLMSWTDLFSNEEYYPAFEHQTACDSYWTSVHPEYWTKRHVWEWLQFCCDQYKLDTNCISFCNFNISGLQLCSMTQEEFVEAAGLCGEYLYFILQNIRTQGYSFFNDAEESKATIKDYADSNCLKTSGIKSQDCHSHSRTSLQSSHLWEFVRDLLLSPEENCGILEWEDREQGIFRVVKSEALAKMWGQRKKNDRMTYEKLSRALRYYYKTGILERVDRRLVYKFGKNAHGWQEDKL
In short: as §1

[7] = biological target: T7, ETV3 (Homo sapiens, UniProt P41162-2 1-143)
T7 sequence: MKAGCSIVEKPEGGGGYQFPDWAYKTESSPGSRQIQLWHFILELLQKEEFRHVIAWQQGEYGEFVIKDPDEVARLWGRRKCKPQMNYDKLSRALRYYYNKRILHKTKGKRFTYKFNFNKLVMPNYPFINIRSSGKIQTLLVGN
In short: as §1

[8] = biological target: ETV6 (Homo sapiens, UniProt P41212 1-452)
In short: as §1

Chain of ETV6 (P41212 whole entry): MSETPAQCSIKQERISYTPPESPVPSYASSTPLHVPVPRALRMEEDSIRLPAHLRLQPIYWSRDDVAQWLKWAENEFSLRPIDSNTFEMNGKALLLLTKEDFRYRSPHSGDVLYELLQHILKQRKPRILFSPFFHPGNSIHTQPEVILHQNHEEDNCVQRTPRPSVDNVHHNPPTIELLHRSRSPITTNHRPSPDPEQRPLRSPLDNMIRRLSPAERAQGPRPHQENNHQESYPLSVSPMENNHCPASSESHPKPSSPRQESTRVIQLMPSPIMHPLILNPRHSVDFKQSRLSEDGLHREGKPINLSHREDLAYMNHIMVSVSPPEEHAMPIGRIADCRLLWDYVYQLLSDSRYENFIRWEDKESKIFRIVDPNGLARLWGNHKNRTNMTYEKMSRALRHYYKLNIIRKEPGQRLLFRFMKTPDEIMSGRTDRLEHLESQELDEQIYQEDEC

Row | Sequence | binding signal [1] | binding signal [2] | binding signal [3] | binding signal [4] | binding signal [5] | binding signal [6] | binding signal [7] | binding signal [8]
1 | TTGGCA | 1.19 fold enrichment (6-mer frequency, TF over GST control) | 1.14 fold enrichment (6-mer frequency, TF over GST control) | 1.13 fold enrichment (6-mer frequency, TF over GST control) | 1.12 fold enrichment (6-mer frequency, TF over GST control) | 1.09 fold enrichment (6-mer frequency, TF over GST control) | 1.01 fold enrichment (6-mer frequency, TF over GST control) | 1.17 fold enrichment (6-mer frequency, TF over GST control) | 1.19 fold enrichment (6-mer frequency, TF over GST control)
2 | TTCAAG | 1.27 fold enrichment (6-mer frequency, TF over GST control) | 1.31 fold enrichment (6-mer frequency, TF over GST control) | 1.21 fold enrichment (6-mer frequency, TF over GST control) | 1.31 fold enrichment (6-mer frequency, TF over GST control) | 1.28 fold enrichment (6-mer frequency, TF over GST control) | 1.18 fold enrichment (6-mer frequency, TF over GST control) | 1.42 fold enrichment (6-mer frequency, TF over GST control) | 1.26 fold enrichment (6-mer frequency, TF over GST control)
3 | GGCTCA | 1.3 fold enrichment (6-mer frequency, TF over GST control) | 1.33 fold enrichment (6-mer frequency, TF over GST control) | 1.19 fold enrichment (6-mer frequency, TF over GST control) | 1.15 fold enrichment (6-mer frequency, TF over GST control) | 1.15 fold enrichment (6-mer frequency, TF over GST control) | 1.14 fold enrichment (6-mer frequency, TF over GST control) | 1.23 fold enrichment (6-mer frequency, TF over GST control) | 1.26 fold enrichment (6-mer frequency, TF over GST control)
4 | GACCTT | 1.5 fold enrichment (6-mer frequency, TF over GST control) | 1.64 fold enrichment (6-mer frequency, TF over GST control) | 1.49 fold enrichment (6-mer frequency, TF over GST control) | 1.66 fold enrichment (6-mer frequency, TF over GST control) | 1.41 fold enrichment (6-mer frequency, TF over GST control) | 1.62 fold enrichment (6-mer frequency, TF over GST control) | 1.5 fold enrichment (6-mer frequency, TF over GST control) | 1.5 fold enrichment (6-mer frequency, TF over GST control)
5 | CTATGC | 1.34 fold enrichment (6-mer frequency, TF over GST control) | 1.52 fold enrichment (6-mer frequency, TF over GST control) | 1.44 fold enrichment (6-mer frequency, TF over GST control) | 1.49 fold enrichment (6-mer frequency, TF over GST control) | 1.42 fold enrichment (6-mer frequency, TF over GST control) | 1.33 fold enrichment (6-mer frequency, TF over GST control) | 1.55 fold enrichment (6-mer frequency, TF over GST control) | 1.33 fold enrichment (6-mer frequency, TF over GST control)
6 | AAACAT | 1.45 fold enrichment (6-mer frequency, TF over GST control) | 1.46 fold enrichment (6-mer frequency, TF over GST control) | 1.48 fold enrichment (6-mer frequency, TF over GST control) | 1.51 fold enrichment (6-mer frequency, TF over GST control) | 1.44 fold enrichment (6-mer frequency, TF over GST control) | 1.51 fold enrichment (6-mer frequency, TF over GST control) | 1.48 fold enrichment (6-mer frequency, TF over GST control) | 1.52 fold enrichment (6-mer frequency, TF over GST control)
7 | CCCTAC | 1.37 fold enrichment (6-mer frequency, TF over GST control) | 1.53 fold enrichment (6-mer frequency, TF over GST control) | 1.42 fold enrichment (6-mer frequency, TF over GST control) | 1.43 fold enrichment (6-mer frequency, TF over GST control) | 1.37 fold enrichment (6-mer frequency, TF over GST control) | 1.61 fold enrichment (6-mer frequency, TF over GST control) | 1.41 fold enrichment (6-mer frequency, TF over GST control) | 1.6 fold enrichment (6-mer frequency, TF over GST control)
8 | ACTATA | 1.29 fold enrichment (6-mer frequency, TF over GST control) | 1.24 fold enrichment (6-mer frequency, TF over GST control) | 1.36 fold enrichment (6-mer frequency, TF over GST control) | 1.42 fold enrichment (6-mer frequency, TF over GST control) | 1.28 fold enrichment (6-mer frequency, TF over GST control) | 1.35 fold enrichment (6-mer frequency, TF over GST control) | 1.33 fold enrichment (6-mer frequency, TF over GST control) | 1.31 fold enrichment (6-mer frequency, TF over GST control)
9 | ATTAAA | 1.3 fold enrichment (6-mer frequency, TF over GST control) | 1.24 fold enrichment (6-mer frequency, TF over GST control) | 1.12 fold enrichment (6-mer frequency, TF over GST control) | 1.14 fold enrichment (6-mer frequency, TF over GST control) | 1.1 fold enrichment (6-mer frequency, TF over GST control) | 1.12 fold enrichment (6-mer frequency, TF over GST control) | 1.12 fold enrichment (6-mer frequency, TF over GST control) | 1.18 fold enrichment (6-mer frequency, TF over GST control)
